40 molecules from PubChem BioAssay (Tox21) can be followed below.

Structures are written as SMILES. Results filed as inconclusive are left out. Where a call stands in place of a potency, no number is given. Active and inactive are the calls of the source. The call rests on the fitted dose curve.

The test is described as follows: p53 small molecule agonists, cell-based qHTS assay with human liver microsomes (AID 1963577).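 Further: p53 response element beta-lactamase reporter cells with liver microsomes plus NADPH.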 Conditions: HCT-116 p53RE-bla with human liver microsomes, ratio, 16 h; series mostly up to 66 µM. From the text: National Center for Advancing Translational Sciences [NCATS]
Division of Preclinical Innovation [DPI]
U.S. Environmental Protection Agency [EPA]
National Institutes of Environmental Health Sciences [NIEHS]
National Toxicology Program [NTP]
U.S. Food and Drug Administration [FDA]
p53, a tumor suppressor protein, is activated following cellular insult, including DNA damage and other cellular stresses. The activation of p53 regulates cell fate by inducing DNA repair, cell cycle arrest, apoptosis, or cellular senescence. The activation of p53, therefore, is a good indicator of DNA damage and other cellular stresses. […] The activation of the reporter gene under culture conditions can be detected by fluorescence intensity.
Tox21 Assay Protocol Summary:
The p53RE-bla cells were dispensed at 4,000cells/3ul/well in 1536-well black-clear bottom plates. After the assay plates were incubated at 37 C, 5% CO2 incubator for 5 hours, 23 nL of compounds dissolved in DMSO, positive controls or DMSO only was transferred to the assay plate. Following compound addition, 3 uL of human liver microsomes (XenoTech, Kansas City, KS) at final concentration of 0.5 mg/mL and 1uL of Beta-Nicotinamide adenine dinucleotide 2-phosphate (NADPH) at final concentration of 0.5 mg/mL were transferred to the assay plate. The plates were incubated at 37 C for 16 hours. 1 uL of LiveBLAzer detection mixture was added to each well and the plates were incubated at room temperature in the dark for 2 h.
`CCOCN(C(=O)CS(=O)(=O)O)c1c(C)cccc1CC`: the Potency result is “inactive”. On the same count and under the same terms, as for `CC/C=C\CCCCCO`, the entry is “inactive”. The same measure, in the same setting: to `CC(CN=Cc1ccccc1O)N=Cc1ccccc1O` (stereo not given) belongs “inactive”; to `CC[C@H]1CC[C@H](NCc2cc3c(cc2OC)[C@H]2C[C@H]2C(=O)N3C)[C@H](c2ccccc2)N1`, “inactive”; to `Cc1nc(Nc2ncc(C(=O)Nc3c(C)cccc3Cl)s2)cc(N2CCN(CCO)CC2)n1`, “inactive”. Same read-out and setting: as for `O=C1c2ccccc2C(=O)c2c(O)ccc(O)c21`, the entry is “inactive”; as for `C[C@H](CS)C(=O)N1CCC[C@H]1C(=O)O`, “inactive”. Consider `CCOC(=O)/C=C/c1ccccc1`, for which the Potency result is “inactive”. The same measure, in the same setting: to `COc1cc(/C=C/c2ccccc2)oc(=O)c1` belongs “inactive”. For the molecule `CC(=O)Nc1ccccc1O`, the Potency result was “inactive”.

In the case of `Oc1cccc(-c2c3nc(c(-c4cccc(O)c4)c4ccc([nH]4)c(-c4cccc(O)c4)c4nc(c(-c5cccc(O)c5)c5ccc2[nH]5)CC4)C=C3)c1`, the Potency result was “inactive”.

Consider `C[C@]12CCC(=O)C=C1[C@@H]1C[C@@H]1[C@H]1[C@@H]3[C@@H]4C[C@@H]4[C@@]4(CCC(=O)O4)[C@@]3(C)CC[C@@H]12`, for which the Potency result was “inactive”.

`c1ccc2occc2c1`: the Potency result was “inactive”.

As for `CCCC(=O)OCCc1ccccc1`, the Potency result was “inactive”. The same measure, in the same setting: to `Cc1c(C(=O)NN2CCCCC2)nn(-c2ccc(Cl)cc2Cl)c1-c1ccc(Cl)cc1` belongs “inactive”; to `CC(C)(C)C1CCC(CC2=C(O)c3ccccc3C(=O)C2=O)CC1` (stereo not given), “inactive”. As for `CC1=CC(=C(c2ccc(N)cc2)c2ccc(N)cc2)C=CC1=N`, the activation is -13.4% [at 5.99 µM] (inactive). For the molecule `OC(CN1CCC(Cc2ccc(F)cc2)CC1)c1ccc(Cl)cc1` (stereo not given), the Potency result is “inactive”. Same read-out and setting: as for `CCCCCCCCC(CCCCCC)C(=O)O` (stereo not given), the entry is “inactive”. For the molecule `CC1(C)CCC(C)(C)c2cc(C(=O)Nc3ccc(C(=O)O)cc3)ccc21`, the Potency entry was “inactive”. On the same count and under the same terms, to `Oc1ccc(Cl)cc1C1CCCC1` belongs “inactive”; to `CC1(CO)CN(c2ccccc2)NC1=O` (stereo not given), “inactive”. On the same count and under the same terms, to `CCCc1ncc(C[n+]2ccccc2C)c(N)n1` belongs “inactive”; to `CC(C)COCC(CN(Cc1ccccc1)c1ccccc1)N1CCCC1` (stereo not given), “inactive”. Regarding `CNCC[C@H](Oc1cccc2ccccc12)c1cccs1`, the Potency result was “inactive”. Same read-out and setting: to `CCc1c(C(=O)NN2CCCCC2)nn(-c2ccc(Cl)cc2Cl)c1-c1ccc(Br)cc1` belongs “inactive”.

As to `C1CCC2=NCCCN2CC1`, the Potency result is “inactive”. Same read-out and setting: as for `CCOC(=O)COc1ccc2c(c1)CC(NCC(O)c1cccc(Cl)c1)CC2` (stereo not given), the entry is “inactive”; as for `COC(=O)CC(C)CCC=C(C)C` (stereo not given), “inactive”; as for `O=C(c1ccccc1)c1ccc(O)cc1O`, “inactive”. Same read-out and setting: to `Cc1c(Nc2ncccc2C(=O)O)cccc1C(F)(F)F` belongs “inactive”; to `O=P(c1ccccc1)(c1ccccc1)c1ccccc1`, “inactive”. Turning to `CC(=O)OCC(C)OC(C)=O` (stereo not given), the Potency entry was “inactive”. The same measure, in the same setting: to `CO[C@@]12[C@H](COC(N)=O)C3=C(C(=O)C(C)=C(N)C3=O)N1C[C@@H]1N[C@@H]12` belongs “inactive”.

In the case of `CC(C)C[C@H](NC(=O)CNC(=O)[C@H](Cc1ccc(O)cc1)NC(=O)[C@H](CO)NC(=O)[C@H](Cc1c[nH]c2ccccc12)NC(=O)[C@H](Cc1cnc[nH]1)NC(=O)[C@@H]1CCC(=O)N1)C(=O)N[C@@H](CCCN=C(N)N)C(=O)N1CCC[C@H]1C(=O)NCC(N)=O` (stereo in doubt), the Potency entry is “inactive”. Consider `COc1ccc(NC(=O)CC(C)=O)cc1`, for which the Potency entry is “inactive”. In the case of `CCCCCOC(=O)CCCCC`, the Potency entry was “inactive”.

Turning to `O=C(N/N=C/c1ccc([N+](=O)[O-])o1)c1ccc(O)cc1`, the Potency entry is “inactive”.

With `O=C1NC(=O)c2cc([N+](=O)[O-])ccc21`, the Potency result was “inactive”. Same read-out and setting: to `O=C(N/N=C/c1ccccc1O)c1ccncc1` belongs “inactive”.
